The values that follow come from PubChem BioAssay AID1903 (Southern Research Specialized Biocontainment Screening …, 2009).

Structures are written as SMILES. The campaign covered roughly 310,000 compounds. About 1,200 (0.39%) were called active. A selection follows. Entries with a potency or affinity are not part of this list. Unmarked numbers belong to inactive results. The rule behind the calls is not given here.

Chain of Large T antigen (Simian virus 40) (P03070 whole entry, looked up): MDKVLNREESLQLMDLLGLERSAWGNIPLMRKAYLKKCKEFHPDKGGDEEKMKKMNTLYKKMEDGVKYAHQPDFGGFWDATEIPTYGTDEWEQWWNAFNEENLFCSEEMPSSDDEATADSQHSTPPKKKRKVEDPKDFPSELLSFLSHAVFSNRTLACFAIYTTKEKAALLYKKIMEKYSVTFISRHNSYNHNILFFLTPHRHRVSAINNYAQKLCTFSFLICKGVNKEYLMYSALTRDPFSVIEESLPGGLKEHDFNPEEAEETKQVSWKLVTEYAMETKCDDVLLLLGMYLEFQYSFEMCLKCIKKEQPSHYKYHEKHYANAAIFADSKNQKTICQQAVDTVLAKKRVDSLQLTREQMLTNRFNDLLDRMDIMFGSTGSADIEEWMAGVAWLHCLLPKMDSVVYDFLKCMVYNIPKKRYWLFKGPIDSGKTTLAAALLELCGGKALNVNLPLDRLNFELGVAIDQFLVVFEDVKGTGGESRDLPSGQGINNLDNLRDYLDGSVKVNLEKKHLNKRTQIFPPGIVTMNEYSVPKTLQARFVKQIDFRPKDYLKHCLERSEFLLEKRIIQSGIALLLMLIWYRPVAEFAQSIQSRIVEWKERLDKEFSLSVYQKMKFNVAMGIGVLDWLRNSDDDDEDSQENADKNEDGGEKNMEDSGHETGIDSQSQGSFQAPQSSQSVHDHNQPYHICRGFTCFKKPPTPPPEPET

The assay addresses Large T antigen (Simian virus 40) (UniProt P03070). Put plainly: SV40 large T antigen inhibitors, biochemical (AID 1903). The conditions noted are these: SV40 large T antigen ATPase/helicase inhibition assay; at 20 µM; stronger effect = higher value.
As usually defined, the inhibition is the change of the read-out against control, counted positive when it falls. For `CC(C)c1ccc(NC(=O)CSc2ncccc2C(=O)Oc2cccc([N+](=O)[O-])c2)cc1`, the inhibition was 16.9%.
In the case of `CCc1cc2c3c([nH]c2cc1S(=O)(=O)N1CCC2(CC1)OCCO2)CCCC3=O` it was -0.36%; in that of `CCN(C(=O)Cn1cnc2c(nc3n2CCCCC3)c1=O)c1cccc(Cl)c1`, 18.9%.
For the compound `C#CCn1c(=NC(=O)c2cc(-c3cccs3)nc3ccccc23)sc2cc(S(N)(=O)=O)ccc21`, the inhibition was 8.04%.
Turning to `O=C(O)C1CCCCC1C(=O)Nc1ccc(OCc2ccccc2)cc1` (centres undefined), the inhibition is 9.44%.
For `COc1cc(/C=C/c2nc3ccccc3c(=O)[nH]2)cc(Br)c1O`, the inhibition was -2.29%.
As for `CCOC(=O)c1[nH]c2ccccc2c1NC(=O)CC(C)(C)C`, the inhibition is -0.46%.
For `O=C(O)CCC(=O)Nc1ccc(F)cc1`, the inhibition was 12.5%.
Consider `O=C(O)CCC(=O)Nc1ccc(Cc2ccc(NC(=O)CCC(=O)O)cc2)cc1`, for which the inhibition was 5.94%.
Regarding `CC1CCCC(NC(=O)C2CCN(S(=O)(=O)c3cnc[nH]3)CC2)C1C` (centres undefined), the inhibition is 10.4%.
In the case of `COc1ccccc1N1CCN(S(=O)(=O)c2cc(C(F)(F)F)cc(C(F)(F)F)c2)CC1`, the inhibition is 4.92%.
In the case of `CCOC(=O)C1(C)NC(c2ccc(O)cc2)C2C(=O)N(c3ccccc3)C(=O)C21` (centres undefined) it was 2.88%.
For the compound `O=C(Nc1ccc2nc(-c3cccs3)c(-c3cccs3)nc2c1)NC1CC1`, the inhibition is -4.56%.
The figure for `O=C(NCCO)Nc1ccc2nc(-c3ccco3)c(-c3ccco3)nc2c1` is 52.6%.
For `O=[N+]([O-])c1ccc(/C=N/N2CCN(Cc3ccccc3)CC2)cc1`, the inhibition is 8.88%.
`CCOC(=O)/C=C/c1cnn(-c2ccccc2)c1`: the inhibition was -1.48%.
Turning to `O=C1NN(c2ccc(F)cc2)C(=O)/C1=C\c1cnn(-c2ccccc2)c1`, the inhibition is 2.23%.
The figure for `Cc1ccccc1N1C(=O)c2cccc3cccc(c23)C1=O` is 4.81%; for `CCN(CC)c1ccc(C(=O)N/N=C/c2ccc(OC)cc2OC)cc1` it is 0.86%; for `CN(C)c1ccc(/C=N/N2C(=O)c3ccccc3C2=O)cc1` it is 21.5%.
For `CCN(CC)c1ccc(C=O)c(OC)c1`, the inhibition was 11.8%.
In the case of `COCCNC(=O)CN1CCC(NC(=O)Nc2ccc(C(F)(F)F)cc2)CC1` it was 27.4%; in that of `Cc1cc(C)nc(NNC2=CC(=[N+]3CCCCC3)CC(C)(C)C2)n1`, 3.95%.
The figure for `CNC(=O)COC(=O)CNC(=O)c1cc(Cl)cc([N+](=O)[O-])c1` is 6.1%; for `C=CCn1c(SCc2cccc(OC)c2)nnc1-c1ccncc1` it is 5.97%.
In the case of `CCc1ccc(C2CC(c3ccc(Cl)cc3)=NNC2=O)cc1` (centres undefined) it was -1.48%; in that of `COc1ccccc1N1CCN(c2nccc(C)n2)CC1`, 11.9%.
Consider `Cc1ccnc(N2C3CCC2CC(O)(c2ccccc2)C3)n1` (centres undefined), for which the inhibition was 2.55%.
The figure for `O=c1c2ccccc2c(C=Nc2ccccc2O)c(O)n1-c1nccs1` is 15.8%.
With `O=C1CCCN1c1nccs1`, the inhibition was 4.21%.
In the case of `O=C(NCCc1c[nH]c2ccccc12)C1CCN(S(=O)(=O)c2ccccc2F)CC1` it was 10.5%; in that of `COc1ccc(S(=O)(=O)Cc2ccc(C(=O)NCc3ccccc3)o2)cc1`, 7.39%; in that of `Cc1c([N+](=O)[O-])cc(S(=O)(=O)Nc2ccncc2)cc1[N+](=O)[O-]`, 1.66%.
The figure for `COc1ccc(/C=C/CN2CCN(Cc3ccc(F)cc3)C(CCO)C2)cc1` (centres undefined) is 10.1%; for `O=C1NC(=S)N/C1=C/C=C/c1ccccc1` it is -22.6%.
As for `COC(=O)C1=C(C)N(c2ccc(C)c(C)c2)/C(=C/c2ccco2)C1=O`, the inhibition is 13.5%.
Regarding `O=C1NC(=O)N(c2ccccc2)C1=O`, the inhibition is 28.5%.
In the case of `CCOC(=O)C1=C(C)N(c2ccc(C)c(C)c2)C(=O)/C1=C\c1ccco1` it was 7.58%; in that of `O=C1S/C(=C\C=C\c2ccco2)C(=O)N1c1ccccc1`, 20.3%.
In the case of `O=C1N/C(=C/c2ccc(N3CCCC3)cc2)C(=O)N1c1ccccc1` it was 1.12%; in that of `O=C1/C(=C\c2ccco2)SC(=S)N1c1ccccc1`, 21.4%.
The figure for `Nc1ccc2c3c(cccc13)C(=O)N(c1ccccc1)C2=O` is 6.29%.
On to `O=C(OCc1ccccc1)N1CCOCCN(C(=O)OCc2ccccc2)CCOCC1`, for which the inhibition was 0.08%.
Turning to `c1ccc(N2CCN(c3nc(-c4cccs4)nc4ccccc34)CC2)cc1`, the inhibition was 17.6%.
Take `COC(=O)c1cccc(C(=O)N2CCCC(C(=O)c3ccccc3OC)C2)c1` (centres undefined): the inhibition is 2.9%.
As to `Cc1ccccc1CCNC(=O)Cn1ccc2cc(S(=O)(=O)N3CCCC3)ccc21`, the inhibition was 11.1%.
For the compound `CCN(Cc1ccccc1)C(=O)CCS(=O)(=O)c1ccc2c(c1)NC(=O)CO2`, the inhibition is 6.63%.
The figure for `CN(C)c1ccc(/C=N/NC(=O)Cn2nnc3ccccc32)cc1` is 14.7%; for `COc1cccc(/C=N/NC(=O)C(C)n2nnc3ccccc32)c1` (centres undefined) it is 23.4%.
In the case of `COc1cccc(/C=N/NC(=O)CCn2nnc3ccccc32)c1` it was 9.43%; in that of `COc1cccc(/C=N\NC(=O)Cn2nnc3ccccc32)c1O`, 34.8%.
`COc1ccc(/C=N/NC(=O)CCn2nnc3ccccc32)cc1`: the inhibition is 3.72%.
In the case of `COc1ccc(Cn2nnc3ccccc32)cc1` it was 0.77%.
In the case of `COc1ccc(/C=N/NC(=O)C(C)n2nnc3ccccc32)cc1OC` (centres undefined) it was -3.35%; in that of `COc1cc(Cn2nnc3ccccc32)cc(Br)c1O`, 29.6%.
In the case of `O=C(Cn1ccc2ccccc2c1=O)NCC(=O)N1CCN(c2ccccc2F)CC1` it was 5.42%; in that of `CC(=O)Nc1ccccc1OC(C)C(=O)N1CC(C)CC(C)C1` (centres undefined), 2.89%; in that of `CCOc1ccc(NC(=O)N2CCC(n3nnc4cc(C)ccc43)CC2)cc1`, -5.9%.
For `Cn1c(=O)cc(SCC(=O)Nc2ccccn2)c2ccccc21`, the inhibition is 18.7%.
In the case of `COC(=O)c1ccccc1NC(=O)N1CCN(S(C)(=O)=O)CC1` it was 5.14%; in that of `CCNC(=S)N(CCc1ccccc1C)Cc1cc2cc(OC)c(OC)cc2[nH]c1=O`, 2.57%.
Consider `COc1ccc(N(CC(=O)NCc2ccc(F)cc2)C(=O)c2snc(C(N)=O)c2N)cc1OC`, for which the inhibition is 5.71%.
The figure for `CSc1ccc(C#N)cc1NC(=O)c1cccnc1Cl` is 1.02%; for `C/C(=N\NC(=O)Cn1ccc(C(F)(F)F)n1)c1ccc(N2CCOCC2)cc1` it is 5.06%; for `COc1ccc(/C=N/NC(=O)CCc2c(C)n[nH]c2C)cc1OC` it is 0.79%.
In the case of `COc1ccc(/C=N/NC(=O)CCc2c(C)n[nH]c2C)cc1O` it was 33.9%.
As to `CCOc1cc(/C=N/NC(=O)CCn2nc(C)cc2C)ccc1O`, the inhibition is 33.9%.
The figure for `COc1cc(/C=N\NC(=O)Cn2nnc3ccccc32)cc(OC)c1OC` is 4.84%; for `COc1cc(/C=N/NC(=O)CCn2c3ccccc3c3ccccc32)ccc1O` it is 13.3%.
Consider `COc1ccc(O)c(/C=N\NC(=O)CCn2nnc3ccccc32)c1`, for which the inhibition is 9.4%.
The figure for `COc1ccc(/C=N/NC(=O)Cn2nnc3ccccc32)cc1OC` is 9.9%; for `COc1ccc(/C=N/NC(=O)CCn2nc(C)cc2C)cc1O` it is 32.7%.
On to `CC1CCCN(C(=O)N2c3ccccc3Sc3ccccc32)C1` (centres undefined), for which the inhibition is 6.24%.
With `CCOC(=O)c1c(-c2ccccc2)csc1NC(=O)c1ccc(S(=O)(=O)N2CCOCC2)cc1`, the inhibition was 11.2%.
The figure for `C=CCn1c(COc2ccc(Cl)cc2)nnc1SCC(=O)Nc1ccc(S(N)(=O)=O)cc1` is -7.84%.
On to `COc1cccc2cc(-c3nnc(-c4ccccc4)o3)c(=O)oc12`, for which the inhibition is 3.9%.
Regarding `COC(CN(C)C(C(=O)NC1CCCCC1)c1ccccc1)OC` (centres undefined), the inhibition was -3.44%.
For `Cc1cc(C)cc(NC(=O)Nn2cnnc2)c1`, the inhibition was 14.3%.
The figure for `CCCCN(Cc1ccccc1)C(=O)CCN1C(=O)C2C3C=CC(C3)C2C1=O` (centres undefined) is 8.63%; for `Cc1cc([N+](=O)[O-])ccc1NC(=O)c1cncc(Br)c1` it is 12.5%; for `COC(=O)c1ccc(S(=O)(=O)c2ccc(Cl)cc2)c(N)c1` it is 13.4%.
`COC(=O)c1ccc(C(=O)NC2CCSc3ccccc32)cc1` (centres undefined): the inhibition is 6.81%.
The figure for `CC(C)CCN1CCN=C1Nc1ccccc1` is 0.58%; for `Cn1c(SCc2ccc([N+](=O)[O-])cc2)nc2c(c1=O)SCC2` it is 3.17%; for `Nc1nc2ccc(S(=O)(=O)c3ccc4nc(N)sc4c3)cc2s1` it is 10.5%.
In the case of `CC(C)c1ccc2nc(N)sc2c1` it was 8.35%; in that of `Fc1ccc2nc(N3CCOCC3)sc2c1`, -1.3%.
In the case of `c1ccc2sc(N3CCOCC3)nc2c1` it was 20.2%; in that of `CC(Sc1nc2c(c(=O)[nH]1)CCCC2)C(=O)Nc1ccccc1C#N` (centres undefined), 6.43%.
For `O=C(N/N=C/c1cnc(N2CCOCC2)s1)c1ccccc1`, the inhibition is 11.5%.
In the case of `O=C(COc1ccccc1)NCC(=O)NC1=NCCS1` it was 3.88%; in that of `COc1cc(/C=C/C(=O)OCC(=O)N(C)C2CCS(=O)(=O)C2)ccc1OC(F)F` (centres undefined), -1.47%.
With `COc1cc(/C=C/C(=O)OCC(=O)NC2CCS(=O)(=O)C2)ccc1O` (centres undefined), the inhibition was 34%.
In the case of `Cc1ccc(NC(=O)CN(C)S(=O)(=O)c2ccc3[nH]c(=O)oc3c2)c(C)c1` it was 10.9%.
In the case of `CC1CC(C)CN(CC(=O)N2CCc3[nH]c4ccccc4c3C2)C1` (centres undefined) it was -3.87%; in that of `O=C1/C(=C\c2ccco2)SC(=S)N1C1CCS(=O)(=O)C1` (centres undefined), 22.2%; in that of `Cc1ccc(/C=C2\SC(=S)N(C3CCS(=O)(=O)C3)C2=O)o1` (centres undefined), 9.87%.
The figure for `O=C1/C(=C/c2ccco2)SC(=S)N1C1CCS(=O)(=O)C1` (centres undefined) is 33.6%; for `Cc1ccc(/C=C2/SC(=S)N(C3CCCCC3)C2=O)o1` it is 31.8%.
